Laboratory results from PubChem BioAssay AID1851 (National Center for Advancing Translational Sciences (NCATS), 2009).
In all, about 16,000 compounds went through this assay and about 2,600 (16%) were called active. Roughly 20% stayed inconclusive and do not appear here. Only a sample is shown. A number with no mark means an inactive call. The call rests on the fitted dose curve; in most records, active means well fitted curve in the direction sought with a large enough effect; inconclusive means small, poorly fitted or top-dose-only effect, or effect the other way; inactive means no such curve, though single readings can be large or run the other way.

Each compound was assayed against Cytochrome P450 2D6 (Homo sapiens) (UniProt P10635) (assay: Cytochrome panel assay with activity outcomes). Conditions: recombinant CYP, pro-luciferin dealkylation, luminescence, p450-cyp2d6; series mostly up to 57.1 µM; activity, negative = inhibition: at the top concentration.
Chain of Cytochrome P450 2D6 (Homo sapiens) (P10635 whole entry, looked up): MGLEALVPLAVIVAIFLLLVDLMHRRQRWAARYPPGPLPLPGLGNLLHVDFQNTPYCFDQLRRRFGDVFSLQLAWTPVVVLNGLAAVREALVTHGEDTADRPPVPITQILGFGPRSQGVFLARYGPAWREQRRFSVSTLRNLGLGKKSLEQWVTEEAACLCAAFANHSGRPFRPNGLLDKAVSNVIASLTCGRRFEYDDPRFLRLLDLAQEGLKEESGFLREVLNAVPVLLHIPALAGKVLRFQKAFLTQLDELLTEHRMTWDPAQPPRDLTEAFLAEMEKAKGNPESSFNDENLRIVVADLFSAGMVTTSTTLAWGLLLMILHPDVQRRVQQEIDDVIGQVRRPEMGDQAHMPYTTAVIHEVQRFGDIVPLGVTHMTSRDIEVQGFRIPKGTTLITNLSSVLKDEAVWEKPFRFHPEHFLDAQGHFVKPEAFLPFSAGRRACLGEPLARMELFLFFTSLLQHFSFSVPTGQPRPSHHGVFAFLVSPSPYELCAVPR
On the % scale 0 is the no-effect control and ±100 the full control effect.

Row | SMILES | activity, negative = inhibition | AC50
1 | C[C@@H]1CCc2cc(F)cc3c(=O)c(C(=O)O)cn1c23 | 6.54% [at 25.6 µM] | 
2 | COC(=O)Cn1cnc(=O)c(C#N)c1/C=C/N(C)C | 3.9% | 
3 | COC(=O)[C@H](N)Cc1ccc(Cl)cc1 | -5.04% | 
4 | CC(=O)c1cccc(NC=C2C(=O)OC3(CCCCC3)OC2=O)c1 | 15.4% | 
5 | CC1(C(=O)CSc2nc3ccccc3s2)CCC(=O)O1 (stereo not given) | -9.32% | 
6 | Cc1ccc(NC(=S)N2CCN(CCN3C(=O)c4cccc5cccc(c45)C3=O)CC2)cc1 | -15.8% | 
7 | COc1ccc(S(=O)(=O)Nc2cccc(Cl)c2)cc1OC | -24.4% | 
8 | S=c1nc(-c2ccccc2)oc2c1CCCC2 | -16.9% | 
9 | O=C(/C=C/c1ccco1)NC(=S)Nc1ccc(N2CCOCC2)c(Cl)c1 | 2.74% | 
10 | Cn1nc(-c2ccccc2)c(C(=O)Nc2ccc(Cl)cc2)c1Cl | 18.7% | 
11 | CC(=O)OC[C@@H]1O[C@H](CCO/N=C(\C)CCN2CCc3nc(-c4ccccc4)c(-c4ccccc4)cc3C2)C=C[C@@H]1OC(C)=O | -10.6% [at 11.4 µM] | 
12 | CC(CCc1ccccc1)NC(=O)/C=C/c1ccccc1 (stereo not given) | -18.2% | 
13 | Cc1cc(C)cc(C(=O)N(C)[C@H](Cc2ccc(-c3ccccc3)cc2)C(=O)N[C@@H](Cc2c[nH]c3ccccc23)C(=O)O)c1 | -5.77% | 
14 | O=C(Nc1ccc(Oc2ccccc2)cc1)C1CCN(c2c3c(nc4ncnn24)CCC3)CC1 |  | 12.6 µM (active)
15 | C/C(CC/C(C)=N/O)=N/O | 8.85% [at 11.4 µM] | 
16 | O=C(Cc1ccccc1)N/N=C/c1cc(Br)c(Br)o1 | -11.9% | 
17 | CCn1nnnc1SCC(=O)c1ccc2c(c1)OCCO2 | -25.7% | 
18 | CCOC(=O)c1ccc(N/C=C/C(=O)c2ccc(OC)cc2)cc1 | -2.63% | 
19 | Cn1c(C(F)(F)F)nc2c(=O)oc3ccccc3c21 | -15.3% | 
20 | CC(C)(C)C(=O)Nc1ccnc(-c2cccnc2)n1 | 15.9% | 
21 | CC(=O)NCCNc1ncnc2ccc(-c3ccoc3)cc12 | -3.64% | 
22 | Cc1c(NC(=O)/C=C/C(=O)O)cccc1[N+](=O)[O-] | 0.595% | 
23 | COn1c(SCc2ccc(C)cc2C)nc2ccccc2c1=O |  | 6.31 µM (active)
24 | Cc1ccc(Cl)cc1N1CCN(S(=O)(=O)c2ccc3c(c2)OCCO3)CC1 | 7.2% | 
25 | O=C(Nc1cccc(NC(=O)N2CCN(c3ccccc3)CC2)c1)N1CCN(c2ccccc2)CC1 | -13.9% | 
26 | N#CCCn1c(=O)c(-c2ccccc2)nc2cnc(Nc3ccccc3)nc21 | 4.06% | 
27 | COc1cc2nc(SCc3ccc(Cl)cc3Cl)n(Cc3cccs3)c(=N)c2cc1OC |  | 2.24 µM (active)

Row | SMILES | activity, negative = inhibition | AC50
28 | COCCn1c(=O)cnc2cnc(Nc3cccc(OC)c3)nc21 | -5.08% | 
29 | N[C@H](C(=O)O)c1nn[nH]n1 | 4.99% | 
30 | COc1ccccc1CNc1cc(-c2cccc(NS(C)(=O)=O)c2)ncn1 | -17.4% | 
31 | Cn1cc(-c2nc3cncnc3n(C3CC3)c2=O)c2ccccc21 | 1.12% | 
32 | O=C(CSc1nc2ccc([N+](=O)[O-])cc2s1)c1ccc2ccccc2c1 | -13.4% [at 11.4 µM] | 
33 | CCC(=O)NC(Nc1sc2c(c1C(=O)OC)CCCC2)(C(F)(F)F)C(F)(F)F | 2.09% | 
34 | Cc1cn(CC[C@H](N)C(=O)O)c(=O)[nH]c1=O | -3.77% [at 11.4 µM] | 
35 | Cc1ccc(S(=O)(=O)N(C)CC(=O)O/N=C(\N)c2ccccn2)cc1 | -1.23% | 
36 | CCNc1ncc2nc(-c3ccc(OC)cc3)c(=O)n(Cc3cccc(OC)c3)c2n1 | -8.05% | 
37 | CC(=O)Nc1sc2c(c1C(N)=O)CCCC2 | -10.9% | 
38 | Cc1ccc2nc(N3CCN(S(=O)(=O)c4ccc5c(c4)OCCO5)CC3)c(C#N)cc2c1 | -8.49% | 
39 | Cc1ccc(NC(=O)c2sc3nc[nH]c(=O)c3c2C)c(C)c1 | -18.3% | 
40 | O=c1[nH]c(=S)c2[nH]c(=O)n(-c3ccccc3)c2[nH]1 | 7.71% [at 11.4 µM] | 
41 | O=C1C(C2=NC(C(=O)O)C3C(=O)N(c4ccc(Cl)cc4)C(=O)C23)=C(O)c2ccccc21 (stereo not given) | -3.63% | 
42 | O=C(NC1CCN(Cc2ccccc2)CC1)c1ccc(I)cc1 |  | 12.6 µM (active)
43 | CC(=O)C=NCC(=O)O | -2.95% [at 11.4 µM] | 
44 | CCNc1ncc2nc(-c3cc(F)cc(F)c3)c(=O)n(CCOC)c2n1 |  | 0.316 µM (active)
45 | Cc1ccc(S(=O)(=O)c2cc(N3CCOCC3)nc(-c3ccccc3)n2)cc1 | -14% | 
46 | Cc1ccc(-c2cc(C(F)F)n3ncc(C(=O)Nc4c(C)nn(Cc5c(Cl)cccc5Cl)c4C)c3n2)cc1 | -10.1% | 
47 | Brc1ccc2cccnc2c1 | 22% | 
48 | CN1CCc2ccccc2[C@@H]1Cc1ccccc1NC(=O)c1sc2ccccc2c1Cl |  | 0.0794 µM (active)
49 | Cc1cccc(NC(=S)NC(=O)c2cc(-c3ccccc3)nc3ccccc23)c1 | 17.4% | 
50 | CN1CCN(c2ncncc2-c2ccccc2Cl)CC1 |  | 12.6 µM (active)
51 | Cc1cnc(CNc2cc(-c3cccnc3)ncn2)cn1 | -6.26% | 
52 | O=C(c1coc(=O)c2ccccc12)N1CCN(Cc2ccccc2)CC1 | -9.79% | 
53 | COc1ccc(-n2c(=O)c(C)nc3cnc(N4CCOCC4)nc32)cc1 | -1.02% | 
54 | NC(=O)c1cc[n+](CC2=C(C(=O)[O-])N3C(=O)[C@@H](NC(=O)Cc4cccs4)[C@@H]3SC2)cc1 | -1.02% [at 25.6 µM] | 

Row | SMILES | activity, negative = inhibition | AC50
55 | Cc1ccc(C2CC(=O)c3cnc(N4CCc5ccccc5C4)nc3C2)cc1 (stereo not given) | 3.43% | 
56 | COc1ccc(C(=O)N2CC3(CC(c4cccc([N+](=O)[O-])c4)=NO3)C[C@H]2C(=O)NCC(N)=O)cc1 (stereo not given in full) | -16.3% | 
57 | Cc1cc(=O)c2c(O)c(O)ccc2o1 | -8.29% | 
58 | O=C(CC(NS(=O)(=O)c1ccc(Cl)cc1)c1ccco1)NCc1ccco1 (stereo not given) |  | 5.62 µM (active)
59 | Cc1ccc(-c2cccc(OC(=O)c3ccccc3F)c2)cc1 | -11.6% | 
60 | COc1ccccc1CNc1ncncc1-c1ccccc1C(F)(F)F |  | 2 µM (active)
61 | CN(C)C(=O)c1ccc(-c2cncnc2NCc2cccnc2)cc1 | -19.7% | 
62 | CCn1c(SCC(=O)c2ccc(OC)cc2)nnc1C1CC1 |  | 14.1 µM (active)
63 | O=C(CSc1nc2ccccc2s1)c1sc2sc3ccccc3[n+]2c1O | -14.5% [at 11.4 µM] | 
64 | Cc1noc(C)c1-c1ccc2ncnc(N3CCOCC3)c2c1 | 8.01% | 
65 | COc1ccc2[nH]cc(CCNc3ncncc3-c3ccc(N(C)C)cc3)c2c1 |  | 10 µM (active)
66 | COc1ccc(CN2CCN(C(=O)CC(C)C)CC2)c(OC)c1OC | -20.4% | 
67 | O=C(CSc1ncccn1)Nc1ccc(S(=O)(=O)N2CCCCC2)cc1 | 6.83% | 
68 | Oc1ccc(Cn2c(-c3ccc(O)cc3)nc3ccccc32)cc1 | 1.43% [at 11.4 µM] | 
69 | O=C(/C=C/c1ccccc1)NNC(=O)c1cccnc1 | -3.07% | 
70 | CCC1OC23CCCCC2C(C#N)(C(=N)O3)C1(C#N)C#N (stereo not given) | 8.79% | 
71 | CN(C)c1ccc(-c2cc(NCc3ccccc3)ncn2)cc1 | -17.2% | 
72 | Cc1ccccc1OCC(=O)NC(=S)Nc1ccc(Br)c(C)n1 | 5.94% | 
73 | COc1ccccc1OCCCOc1ccc([N+](=O)[O-])cc1Cl |  | 11.2 µM (active)
74 | Cc1cccc(CNc2ncnc3ccc(-c4ccoc4)cc23)c1 |  | 10 µM (active)
75 | O=C(O)c1cccnc1Nc1cccc(C(F)(F)F)c1 | -1.07% [at 25.6 µM] | 
76 | C[C@H]1/C=C\CC(=O)OC[C@H](C)C(=O)N2CCC[C@@H]2C(=O)OC1 | -8.94% [at 11.4 µM] | 
77 | N#Cc1cccc(-c2nccc(NCc3cccs3)n2)c1 |  | 20 µM (active)
78 | COc1ccccc1CN1CC[C@@]2(CCCN(C(C)=O)C2)C1 |  | 3.16 µM (active)
79 | O=C(CSc1ccc(Cl)cc1)Nc1ccc(N2CCN(c3ccccc3)CC2)c(F)c1 | -1.75% | 
80 | Cc1cc(C)n(CC(O)COc2ccccc2)n1 (stereo not given) | -20.6% | 
81 | CN1CCN(CCC=C2c3ccccc3Sc3ccc(S(=O)(=O)N(C)C)cc32)CC1 |  | 31.6 µM (active)

Row | SMILES | activity, negative = inhibition | AC50
82 | CN=c1nc(-c2ccccc2)n(-c2ccccc2)s1 |  | 31.6 µM (active)
83 | C[C@@H](CCc1ccc(O)cc1)NCCc1ccc(O)c(O)c1 | -10.3% [at 25.6 µM] | 
84 | Cc1nc(S(=O)(=O)N2CCOCC2)c(C#N)c(C)c1Cl | 11.6% | 
85 | COc1ccc(C(=O)N/N=C(\C)Cn2nc([N+](=O)[O-])cc2C)cc1 | -23.1% | 
86 | Cc1ccc2nc(Nc3nc(-c4ccccc4)cc(=O)[nH]3)nc(C)c2c1 | -24.8% | 
87 | COc1ccc(C(=O)N2CCC3(CC2)CN(C(=O)Nc2ccccc2)C3)cc1 | -0.471% | 
88 | O=C(CCc1ccccc1)Nc1ncn[nH]1 | -0.385% | 
89 | CCOc1cc(NC(=S)NCC2CCCO2)c(OCC)cc1NC(=O)c1cccc(C)c1 (stereo not given) | -16.3% | 
90 | Nc1ccccc1C(=O)/C=C\c1ccc2c(c1)OCO2 |  | 3.16 µM (active)
91 | COCc1nnc(NC(=O)CSc2ccc(C)cc2)s1 | -19.3% | 
92 | COc1ccc(NC(=O)CC2C(=O)N(c3cccc(OC)c3)C(=O)N2C2CCCCC2)cc1 (stereo not given) | -8.55% | 
93 | Cn1cccc1C(=O)N1CCC2(CCCN(c3cccc(-c4ccccc4)c3)C2)CC1 | -7.33% | 
94 | CC(C)c1ccc(OCc2ccc(C(=O)N3CCN(c4ccccn4)CC3)cc2)cc1 | 7.85% | 
95 | Cc1ccc(-c2csc(N/N=C/c3ccco3)n2)cc1 | -14.3% | 
96 | CCn1ccc(C(=O)NC2=C(C#N)CCC2)n1 | 4.95% | 
97 | CC(=C/c1ccccc1)/C=N/n1cnnc1 | -4.74% | 
98 | O=c1[nH][nH]c(C(F)(F)F)c1C=Nc1cccc(Cl)c1 | -0.732% | 
99 | COc1ccc(OC(=O)c2ccncc2)cc1 | -16.3% | 
100 | CCCN(CCC)CCCNC(=O)CS(=O)Cc1nc(-c2ccc(OC)c(OC)c2)oc1C (stereo not given) |  | 5.01 µM (active)
101 | N#Cc1ccc(CN2CCCC3(CCN(S(=O)(=O)c4ccccc4)CC3)C2)cc1 |  | 0.631 µM (active)
102 | CN(C(=S)NC(=O)c1ccccc1Br)C1CCCCC1 | -19% | 
103 | COc1ccc(-n2c(=O)c(-c3cc(F)cc(F)c3)nc3cncnc32)cc1 | 4.13% | 
104 | OC[C@H]1NC[C@@H](O)[C@@H](O)[C@H]1O |  | inactive
105 | CCOC(=O)c1c(C)nc2sc3c(=O)n(-c4ccc(OC)cc4)nnc3c2c1-c1ccc(OC)cc1 | -1.38% | 
